Data taken from publication PMC4336329 (PLoS ONE, 2015).
The whole screen tested about 310,000 compounds, of which about 14,000 (4.5%) showed an effect of 50% or more. The effect is printed as a negative number. This is one part of a sample in which strong results are shown more often than they occur.

target: human ether-à-go-go-related gene (hERG) potassium channel (human, UniProt Q12809); assay: primary screen, population patch clamp on CHO cells stably expressing hERG; higher = less effect of the substance
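Further: peak tail current of the secondary pulse compared with the same well before compound.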

Sequence of human ether-à-go-go-related gene (hERG) potassium channel (Q12809 whole entry, looked up): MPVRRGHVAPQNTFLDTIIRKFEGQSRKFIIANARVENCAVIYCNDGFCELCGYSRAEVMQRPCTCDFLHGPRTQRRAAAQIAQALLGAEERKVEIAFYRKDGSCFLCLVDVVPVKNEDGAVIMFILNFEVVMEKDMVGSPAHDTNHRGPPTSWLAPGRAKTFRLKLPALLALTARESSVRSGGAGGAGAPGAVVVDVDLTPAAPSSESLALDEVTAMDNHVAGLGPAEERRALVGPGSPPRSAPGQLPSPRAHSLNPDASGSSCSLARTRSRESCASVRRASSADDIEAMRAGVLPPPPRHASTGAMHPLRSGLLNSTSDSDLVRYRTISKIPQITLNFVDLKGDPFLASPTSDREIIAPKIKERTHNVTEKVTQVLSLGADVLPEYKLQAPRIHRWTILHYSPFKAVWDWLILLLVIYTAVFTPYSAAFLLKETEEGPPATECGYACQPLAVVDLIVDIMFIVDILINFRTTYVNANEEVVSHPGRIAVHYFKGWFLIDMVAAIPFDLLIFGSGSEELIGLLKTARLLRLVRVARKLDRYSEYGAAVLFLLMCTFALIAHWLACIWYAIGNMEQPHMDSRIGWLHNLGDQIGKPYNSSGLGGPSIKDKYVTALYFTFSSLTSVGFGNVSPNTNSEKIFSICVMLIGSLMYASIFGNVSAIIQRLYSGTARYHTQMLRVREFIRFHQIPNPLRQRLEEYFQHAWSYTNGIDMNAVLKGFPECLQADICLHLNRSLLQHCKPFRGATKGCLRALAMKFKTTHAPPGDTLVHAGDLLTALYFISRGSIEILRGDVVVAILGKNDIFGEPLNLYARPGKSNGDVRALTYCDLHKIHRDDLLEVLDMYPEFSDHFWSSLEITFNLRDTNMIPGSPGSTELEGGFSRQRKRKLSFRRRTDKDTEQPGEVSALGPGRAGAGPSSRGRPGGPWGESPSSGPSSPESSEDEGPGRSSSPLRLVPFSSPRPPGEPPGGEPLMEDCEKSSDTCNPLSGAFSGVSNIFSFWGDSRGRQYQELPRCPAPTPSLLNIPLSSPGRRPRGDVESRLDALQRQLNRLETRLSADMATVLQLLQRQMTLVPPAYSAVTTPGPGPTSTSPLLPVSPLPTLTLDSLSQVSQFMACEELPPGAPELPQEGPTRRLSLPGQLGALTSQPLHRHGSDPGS

SMILES | hERG current change (%, negative = inhibition) at 10uM [%]
Cc1ccccc1Cn1c2ccccc2c2cnn(CC(=O)NCCCN3CCOCC3)c(=O)c21 | -18.6
C#CCOCCOCCOCCNc1nc(N2CCN(C(=O)CCCCCCCCCCNC(=O)Cn3cc(C[C@@H](C)O)nn3)CC2)nc(N2CCN(C(=O)CCCCCCCCCCNC(=O)[C@@H](CCSC)n3cc(CCO)nn3)CC2)n1 | 10.1
CCOC(=O)c1c(-c2ccccc2)c2cc(OC)ccc2n1CCCN(C)C.Cl | -72.4
COc1ccc(C)cc1-n1nnnc1SCc1cn2ccsc2n1 | -28.7
NC(=O)C1CCN(C(=O)c2cc(S(=O)(=O)N3CCOCC3)c(Cl)cc2Cl)CC1 | 8.61
Cl.ClCCN1CCN(c2ccnc3cc(Cl)ccc23)CC1 | -20.8
Cc1ccc(NC(=O)c2cccc(C(F)(F)F)c2)cc1NC(=O)c1[nH]cnc1C(N)=O | -1.07
CCCCOc1cccc(C(=O)N(Cc2ccccc2)C2CCS(=O)(=O)C2)c1 (stereo not shown) | -14.2
CN(NC(=O)C(C)(C)C)c1nc(-c2ccccc2)nnc1C(F)(F)F | -4.05
O=C(C1CCN(S(=O)(=O)c2cccc3nsnc23)CC1)N1CCCCC1 | 2.03
Br.N#Cc1ccc(CSC2=NCCN2)cc1 | -4.5
CC(CNC(=O)CCS(=O)(=O)c1ccc2c(c1)NC(=O)CO2)c1ccccc1 (stereo not shown) | -6.68
CCOC(=O)c1c(C)n(-c2ccc(F)cc2)c2ccc(O)cc12 | 16.4
COc1cccc(OCc2cc(C(=O)N(C)Cc3nc4ccccc4[nH]3)no2)c1 | -37.1
COc1nc(NC2CCCCC2)nc(N2CCCCCC2)n1 | 4.84
COc1ccc(CCNC(=O)CN2CCN(Cc3ccccc3F)C2=O)cc1OC | 8.26
COc1cc(CNCCN2CCOCC2)ccc1OCc1ccc(Cl)cc1.Cl | -42.1
COC(=O)c1ccccc1N1CCS(=O)(=O)CC1 | 18.3
Nc1ccc(N=Nc2ccccc2)c2cccnc12 | 17.2
COc1ccccc1CN1CCC(n2nccc2NC(=O)CCCc2ccccc2)CC1 | -85.2
COc1ccc(C(CNC(=O)c2oc3ccc(F)cc3c2C)N2CCCCC2)cc1 (stereo not shown) | -59.9
Cc1ccc(S(=O)(=O)N2CCCCCC2)cc1C(=O)NCc1ccccn1 | -14.8

SMILES | hERG current change (%, negative = inhibition) at 10uM [%]
COc1ccc(-c2nc(CS(=O)CC(=O)NC3CCCCCC3)c(C)o2)cc1 (stereo not shown) | 10.6
O=C(Nc1cccc(-n2cnnn2)c1)c1ccc(C(F)(F)F)cc1 | -15.3
Cn1c(-c2ccc3c(c2)OCO3)cnc1NCc1cccc(O)c1.O=C(O)C(=O)O | -23.1
CCN(Cc1ccccc1)C(=O)C1CCN(Cc2ccc(OC)c(OC)c2OC)CC1.O=C(O)C(=O)O | -43.4
CCCCCCn1c(N(CC)CC)nc2c1c(=O)[nH]c(=O)n2C | -63.6
O=C(Nc1ccc(Cl)cc1Cl)N1CCN(c2ncccn2)CC1 | -21.1
CCCCSCCCNC(=S)Nc1ccccc1C | 5.08
Cc1cc(C)nc(N(C#N)Cc2ccccc2)n1 | -4.34
CCCCCCN1C2=NCCN2c2ccccc21.Cl | -74
CCOC(=O)C1(Cc2ccc(Cl)cc2)CCN(Cc2ccon2)CC1 | -49.5
COc1ccc(OCC(O)CN2CCCCC2)cc1.Cl (stereo not shown) | 8.1
COc1ccc(CNc2ccc(S(N)(=O)=O)cc2)cc1 | -52.6
O=C(NCC1CCCO1)c1ccc2c(=O)n(Cc3ccco3)c(SCC(=O)N3CCCC3)nc2c1 (stereo not shown) | -79.3
CC(=O)c1c(C)n(C)c2ccc(OC(=O)c3ccc([N+](=O)[O-])cc3)cc12 | 17.2
CCc1c2c(nc3ccc(OC(=O)N4CCC(N5CCCCC5)CC4)cc13)-c1cc3c(c(=O)n1C2)COC(=O)[C@]3(O)CC.Cl.O | 12.8
CCN(CC)c1cc(-c2ccccc2)ncn1.Cl | -16.5
COc1ccc(-c2noc(CN3CCC(Cc4ccccc4)CC3)n2)cc1 | -8.3
O=C(CN1CCCC1)Nc1ccccc1C(=O)c1ccccc1 | -2.59
O=C(NCC1(N2CCCCC2)CCCCC1)c1ccc(NS(=O)(=O)c2ccccc2)cc1 | -44.1
CCN(CC)CCCNC(=O)c1sc2nc(-c3ccc(F)cc3)cn2c1C | -71.1
COc1ccccc1N(C(=O)c1ccco1)C(C(=O)NC1CCCC1)c1cccnc1 (stereo not shown) | -0.441
Cc1ccc(S(=O)(=O)Nc2cccc(C(=O)NCC3(N4CCCCC4)CCCCC3)c2)cc1F | -82.6

SMILES | hERG current change (%, negative = inhibition) at 10uM [%]
COCCN(C(=O)c1csnn1)C(C(=O)NC1CCCCC1)c1ccccc1F (stereo not shown) | 3.83
COc1cccc(OCCCN2CCCCC2)c1 | -16.2
O=C(CN1CCN(c2ccccn2)CC1)Nc1ccccc1F | 1.45
O=C(CN1CCN(c2ccccc2F)CC1)NCc1ccc(Cl)cc1 | -19.1
COc1ccc(CSc2n[nH]c(C)n2)cc1[N+](=O)[O-] | 26.2
COc1cc2ccccc2cc1C(=O)N(CCN(C)C)c1nc2c(F)cccc2s1.Cl | -38.4
COc1ccc(S(=O)(=O)N2CCN(C(C)C(=O)Nc3ccc(C(C)C)cc3)CC2)cc1 (stereo not shown) | -20.6
c1ccc(CCNCCOc2ccccc2)cc1 | -0.101
O=C(COc1cccc(-n2cnnn2)c1)Nc1ccc([N+](=O)[O-])cc1 | -43.6
COCCN(C(=O)c1csnn1)C(C(=O)NC1CCCC1)c1ccccc1 (stereo not shown) | 3.23
O=C(NCCc1nccs1)C1CCC(=O)N(CCc2ccc(Cl)cc2)C1 (stereo not shown) | -31.6
CC(=O)N1CCN(C(=O)c2ccc(-c3cccc(C(F)(F)F)c3)o2)CC1 | -53.5
CC(C)c1ccc(/C=N/NC(=O)c2nnn(-c3nonc3N)c2CN2CCOCC2)cc1 | -56.6
CCC(=NCCO)c1c(O)n(C2CCCCC2)c(=O)[nH]c1=O | -14.6
COc1ccc(CNC(=O)C(C)Sc2nc3ccccc3c(=O)n2CC2CCCO2)cc1 (stereo not shown) | -78.7
CC1CCCCN1C(=S)Nc1ccc2nc3n(c(=O)c2c1)CCCCC3 (stereo not shown) | -59
CCN(CC(=O)Nc1ccccc1C(F)(F)F)C(=O)/C=C/c1ccc(Cl)c([N+](=O)[O-])c1 | 10.1
Cc1ccc(-c2ccc(=O)n(Cc3c(F)cccc3Cl)n2)cc1 | 9.18
O=C(NCc1cccnc1)C(=O)Nc1nc2ccccc2s1 | 3.9
COc1ccc(OC)c(NC(=O)CSc2nc3ccccc3c(=O)n2CCNC(C)=O)c1 | -2.83
O=C(CCCN1C(=O)/C(=C/c2ccc(F)cc2)SC1=S)NCCCn1ccnc1 | -71
COc1ccc(/C=C/C(=O)N(Cc2ccccc2)c2ccccn2)cc1OC | -76.6

SMILES | hERG current change (%, negative = inhibition) at 10uM [%]
O=C(NCCc1nnc2ccc(NCc3ccc(F)cc3)nn12)c1ccccc1 | -29
Cc1cc(-c2nc(C)c(-c3nnc(SCC(=O)Nc4ccc(Cl)cc4)n3C)s2)no1 | 2.4
Cc1cc(F)ccc1S(=O)(=O)N1CCCCC1CCNC(=O)C(=O)NCc1ccccn1 (stereo not shown) | -61.4
O=C(N/N=C/c1ccco1)c1cc(C2CC2)nc2ccccc12 | 4.56
CCOc1cccc(=O)c2c(C)n(-c3ccc(C(=O)O)cc3)c(C)c12 | 32
CC(C)(C)[C@H]1C=C(C(=O)N2CCN(Cc3ccccc3)CC2)O[C@@H](OCc2ccc(CO)cc2)C1 | -38.9
Cc1cc(C)nc(N2CCC(C(=O)NCc3ccco3)CC2)n1 | -1.73
COc1ccccc1CN1CC(C(=O)NCCN(C)CCc2ccccc2)CCC1=O (stereo not shown) | -65.7
COc1ccc(S(=O)(=O)N2CCN(C(=O)c3c(C)nn(-c4ccccc4)c3Cl)CC2)cc1 | -19.4
O=C(Nc1ccc(S(=O)(=O)NCc2ccco2)cc1)c1ccc(F)cc1 | -4.23
Br.Cc1ccccc1Cn1c(=N)n(CC(=O)c2ccc([N+](=O)[O-])cc2)c2ccccc21 | -32.6
CCOC(=O)Cn1c2c(c(=N)c3c1CCC3)CCC2.Cl | 8.34
Cc1ccc2cc(CN(CCN(C)C)C(=O)Nc3ccc(Cl)cc3)c(=O)[nH]c2c1 | -70.5
CCOC(=O)C1CCCN(CC(O)COC(c2ccccc2)c2ccccc2)C1 (stereo not shown) | -79.7
COc1ccc(N2CCN(C(=O)c3ccccc3)CC2)c([N+](=O)[O-])c1 | -67.7
CCOc1c(OC(C)=O)ccc(/C=C/c2ccc3cccc(OC(C)=O)c3n2)c1[N+](=O)[O-] | -4.23
CC(=O)N1CCN(C(=O)c2ccc(OC3CCN(CCc4ccccc4)CC3)cc2)CC1 | 15.6
O=C(Nc1ccc(Oc2cccnc2)nc1)c1ccc(C(F)(F)F)cc1 | -30
Cc1sc2ncnc(N/N=C/c3ccccc3O)c2c1C | -1.58
C=C(C)c1cccc(C(C)(C)NC(=O)NCc2ccncc2)c1 | -9.41
Cc1nc(NCc2ccccc2)c2cc[nH]c2n1 | 21
CCCCOc1ccc(C(=S)N2CCC(C(N)=O)CC2)cc1 | 6.67
